Results filed as inconclusive are left out. Active and inactive are the calls of the source. Unless noted, the call rests on the fitted dose curve; in most records, active means well fitted curve in the direction sought with a large enough effect in the repeat runs; inconclusive means weak or mixed curves; inactive means no such curve, though single readings can be large; an effect the other way counts as inactive or inconclusive.

The source of these data is PubChem BioAssay (Tox21).

A short description of assay [1]: qHTS assay to identify small molecule antagonists of the glucocorticoid receptor (GR) signaling pathway - cell viability counter screen (AID 720693). Further: nearly all actives have a fitted effect of over 55% in size. For orientation: qHTS replaces the single test concentration by a dilution series.
The nature of assay [2]: qHTS assay for identifying genotoxic compounds that show differential cytotoxicity against isogenic chicken DT40 cell lines with known DNA damage response pathways - wild type cell line (AID 743012). Further: nearly all actives have a fitted effect of over 60% in size. Further: potency means the concentration at half of the fitted maximal effect. In short, it runs like this: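 300 wt DT40 cells/well; cpd (DMSO) pintool-transferred after ~0.5 h at 37 C/5% CO2; 40 h incubation; CellTiter-Glo added, 30 min RT; luminescence read.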

Assay [3] is described as follows: qHTS assay for identifying genotoxic compounds that show differential cytotoxicity against isogenic chicken DT40 cell lines with known DNA damage response pathways - Rev3 mutant cell line (AID 743014). Further: nearly all actives have a fitted effect of over 55% in size. Further: potency means the concentration at half of the fitted maximal effect.
Assay [4] is described as follows: qHTS assay for identifying genotoxic compounds that show differential cytotoxicity against isogenic chicken DT40 cell lines with known DNA damage response pathways - Rad54/Ku70 mutant cell line (AID 743015). Further: nearly all actives have a fitted effect of over 60% in size. Further: potency means the concentration at half of the fitted maximal effect.
A short description of assay [5]: qHTS assay to identify small molecule antagonists of the androgen receptor (AR) signaling pathway - cell viability counter screen (AID 743033; further: nearly all actives have a fitted effect of over 45% in size; further: potency means the concentration at half of the fitted maximal effect).
The nature of assay [6]: qHTS assay to identify small molecule antagonists of the androgen receptor (AR) signaling pathway using the MDA cell line - cell viability counter screen (AID 743041; further: nearly all actives have a fitted effect of over 45% in size). In short, it runs like this: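 Viability read by CellTiter-Fluor fluorescence in the same wells as the antagonist screen, added after 15.5 h of a 16 h, 37C exposure. Human breast carcinoma MDA-kb2 AR-luc cells, compounds co-dosed with agonist R1881.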

The nature of assay [7]: qHTS assay to identify small molecule antagonists of the thyroid receptor (TR) signaling pathway - cell viability counter screen (AID 743064). Further: nearly all actives have a fitted effect of over 50% in size. Further: potency means the concentration at half of the fitted maximal effect. In short, it runs like this:
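Plate GH3.TRE-Luc cells; incubate 4 h at 37 °C; add compound, then T3 to 1 nM final; incubate 23.5 h; add CellTiter-Fluor; incubate 30 min at 37 °C, 5% CO2; read fluorescence.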

Assay [8] in a line: qHTS assay to identify small molecule antagonists of the thyroid receptor (TR) signaling pathway (AID 743065). Further: nearly all actives have a fitted effect of over 55% in size. Further: potency means the concentration at half of the fitted maximal effect. In short, it runs like this: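 Antagonism measured as loss of luciferase signal in GH3 cells stably carrying a TRE-luciferase reporter, co-treated with compound and T3 (1 nM final) for 23.5 h at 37 C. Viability was read in the same well by CellTiter-Fluor.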
Assay [9] concerns thyroid hormone receptor (rat, GH3 cells). The assay can be described thus: qHTS assay to identify small molecule agonists of the thyroid receptor (TR) signaling pathway (AID 743066; calls by dose curve).
Assay [10] has as its target Estrogen receptor (Homo sapiens) (UniProt P03372). The assay can be described thus: qHTS assay to identify small molecule antagonists of the estrogen receptor alpha (ER-alpha) signaling pathway (AID 743069; active means well fitted curve in the direction sought with a large enough effect in the signal ratio in the repeat runs, not every such curve was filed as active; the % refers to the signal ratio). In short, it runs like this: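 Antagonist mode: compounds in DMSO were co-added with 17beta-estradiol to ER-alpha-bla HEK293 cells (2% charcoal-stripped serum) and left 18 h at 37C. Reporter inhibition was measured as FRET fluorescence after 2 h LiveBLAzer substrate at room temperature.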

The nature of assay [11]: qHTS assay to identify small molecule antagonists of the estrogen receptor alpha (ER-alpha) signaling pathway - cell viability counter screen (AID 743074; calls by dose curve;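 further: HEK293 cells carrying ER-alpha-UAS-bla reporter stimulated with 17beta-estradiol; nearly all actives have a fitted effect of over 45% in size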).
The target in assay [12] is Estrogen receptor (Homo sapiens) (UniProt P03372). Put plainly: qHTS assay to identify small molecule agonists of the estrogen receptor alpha (ER-alpha) signaling pathway (AID 743075; calls by dose curve;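 further: HEK293 GripTite cells with ER-alpha and UAS-driven beta-lactamase reporter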).
Sequence of Estrogen receptor (Homo sapiens) (P03372 whole entry, looked up): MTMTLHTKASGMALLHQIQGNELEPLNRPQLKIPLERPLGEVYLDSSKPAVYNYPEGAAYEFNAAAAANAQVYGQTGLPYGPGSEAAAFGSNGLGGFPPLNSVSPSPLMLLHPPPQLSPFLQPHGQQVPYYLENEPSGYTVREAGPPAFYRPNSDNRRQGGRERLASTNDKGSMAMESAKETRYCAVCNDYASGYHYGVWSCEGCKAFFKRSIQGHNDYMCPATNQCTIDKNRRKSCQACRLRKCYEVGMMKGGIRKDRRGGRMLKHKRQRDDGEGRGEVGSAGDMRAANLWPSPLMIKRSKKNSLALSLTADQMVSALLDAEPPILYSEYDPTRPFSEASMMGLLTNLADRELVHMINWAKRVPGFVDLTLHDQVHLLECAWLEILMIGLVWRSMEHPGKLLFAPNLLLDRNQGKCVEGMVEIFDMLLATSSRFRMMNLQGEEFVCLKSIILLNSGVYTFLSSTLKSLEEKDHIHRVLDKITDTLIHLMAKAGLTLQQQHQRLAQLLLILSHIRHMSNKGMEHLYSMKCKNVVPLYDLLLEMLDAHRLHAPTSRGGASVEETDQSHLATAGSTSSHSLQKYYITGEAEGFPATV
Assay [13] shares this target. The assay can be described thus: qHTS assay to identify small molecule agonists of the estrogen receptor alpha (ER-alpha) signaling pathway using the BG1 cell line (AID 743079). Further: nearly all actives have a fitted effect of over 20% in size.
Assay [14] in a line: qHTS assay to identify small molecule antagonists of the estrogen receptor alpha (ER-alpha) signaling pathway using the BG1 cell line (AID 743080; calls by dose curve;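 further: BG1 cells stimulated with 17beta-estradiol alongside compound; nearly all actives have a fitted effect of over 25% in size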; further: potency means the concentration at half of the fitted maximal effect). In short, it runs like this: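 Quantitative HTS on the Tox21 10K library: BG1 cells with endogenous ER-alpha and ERE-luciferase reporter, 17beta-estradiol stimulation, 21.5 h compound exposure, luminescence endpoint with parallel fluorescence cytotoxicity counter-read.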

A short description of assay [15]: qHTS assay to identify small molecule antagonists of the estrogen receptor alpha (ER-alpha) signaling pathway using the BG1 cell line - cell viability counter screen (AID 743081).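 Further: compound given together with 17beta-estradiol as the ER stimulus; series mostly up to about 70 µM; nearly all actives have a fitted effect of over 45% in size.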
Assay [16] concerns the target Aromatase (Homo sapiens) (UniProt P11511). Put plainly: qHTS assay to identify aromatase inhibitors (AID 743083). Further: series mostly up to about 70 µM; nearly all actives have a fitted effect of over 55% in size.
Assay [17] has as its target Androgen receptor (Homo sapiens) (UniProt P10275). The assay can be described thus: qHTS assay to identify small molecule antagonists of the androgen receptor (AR) signaling pathway (AID 743035; active means well fitted inhibition curve with a large enough effect in the signal ratio in the repeat runs, not every such curve was filed as active; the % refers to the signal ratio). In short, it runs like this: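 In this cell-based reporter screen, compounds were tested in concentration series against R1881-activated HEK293 cells expressing beta-lactamase under UAS control; after 16 h at 37C, FRET substrate was added and fluorescence read 2 h later.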

Assay [18] has the same target. The assay can be described thus: qHTS assay to identify small molecule agonists of the androgen receptor (AR) signaling pathway (AID 743036; active means well fitted activation curve with a large enough effect in the signal ratio in the repeat runs, with a control signal flat, not every such curve was filed as active; the % refers to the signal ratio). In short, it runs like this: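 Reporter line: GeneBLAzer AR-UAS-bla-GripTite (HEK293). Steps: plate cells, 4 h rest, add compounds, 16 h at 37C, add LiveBLAzer B/G substrate, 2 h at RT, read fluorescence.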
The target is the same in assay [19]. Put plainly: qHTS assay to identify small molecule agonists of the androgen receptor (AR) signaling pathway using the MDA cell line (AID 743040; further: nearly all actives have a fitted effect of over 20% in size). In short, it runs like this:
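Luciferase agonist assay: 16 h compound exposure at 37C without CO2 in MDA-kb2 AR-luc cells, whose MMTV promoter responds to both AR and GR. Luminescence measured after 30 min room-temperature incubation with ONE-Glo.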

Assay [20] shares this target. Put plainly: qHTS assay to identify small molecule antagonists of the androgen receptor (AR) signaling pathway using the MDA cell line (AID 743042; further: nearly all actives have a fitted effect of over 55% in size; further: potency means the concentration at half of the fitted maximal effect). In short, it runs like this: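 Antagonist mode: compounds plus R1881 agonist added to MDA-kb2 AR-luc cells, incubated 16 h at 37C. Luciferase reporter luminescence quantified, with multiplexed CellTiter-Fluor readout for cell viability.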

Sequence of Aromatase (Homo sapiens) (P11511 whole entry, looked up): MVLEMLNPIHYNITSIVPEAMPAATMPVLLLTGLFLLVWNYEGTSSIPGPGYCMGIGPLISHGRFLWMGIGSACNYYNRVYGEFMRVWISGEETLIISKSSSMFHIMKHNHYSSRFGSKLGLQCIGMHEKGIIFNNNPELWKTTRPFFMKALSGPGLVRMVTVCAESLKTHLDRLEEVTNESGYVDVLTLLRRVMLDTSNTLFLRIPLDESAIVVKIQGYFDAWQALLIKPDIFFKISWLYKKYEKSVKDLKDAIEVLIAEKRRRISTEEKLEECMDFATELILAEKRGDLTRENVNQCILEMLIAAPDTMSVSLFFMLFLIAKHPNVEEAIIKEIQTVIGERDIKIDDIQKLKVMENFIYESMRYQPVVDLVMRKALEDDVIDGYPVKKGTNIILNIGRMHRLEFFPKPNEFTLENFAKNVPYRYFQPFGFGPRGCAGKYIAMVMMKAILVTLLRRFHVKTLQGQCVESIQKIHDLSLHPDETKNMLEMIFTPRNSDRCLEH
Sequence of Androgen receptor (Homo sapiens) (P10275 whole entry, looked up): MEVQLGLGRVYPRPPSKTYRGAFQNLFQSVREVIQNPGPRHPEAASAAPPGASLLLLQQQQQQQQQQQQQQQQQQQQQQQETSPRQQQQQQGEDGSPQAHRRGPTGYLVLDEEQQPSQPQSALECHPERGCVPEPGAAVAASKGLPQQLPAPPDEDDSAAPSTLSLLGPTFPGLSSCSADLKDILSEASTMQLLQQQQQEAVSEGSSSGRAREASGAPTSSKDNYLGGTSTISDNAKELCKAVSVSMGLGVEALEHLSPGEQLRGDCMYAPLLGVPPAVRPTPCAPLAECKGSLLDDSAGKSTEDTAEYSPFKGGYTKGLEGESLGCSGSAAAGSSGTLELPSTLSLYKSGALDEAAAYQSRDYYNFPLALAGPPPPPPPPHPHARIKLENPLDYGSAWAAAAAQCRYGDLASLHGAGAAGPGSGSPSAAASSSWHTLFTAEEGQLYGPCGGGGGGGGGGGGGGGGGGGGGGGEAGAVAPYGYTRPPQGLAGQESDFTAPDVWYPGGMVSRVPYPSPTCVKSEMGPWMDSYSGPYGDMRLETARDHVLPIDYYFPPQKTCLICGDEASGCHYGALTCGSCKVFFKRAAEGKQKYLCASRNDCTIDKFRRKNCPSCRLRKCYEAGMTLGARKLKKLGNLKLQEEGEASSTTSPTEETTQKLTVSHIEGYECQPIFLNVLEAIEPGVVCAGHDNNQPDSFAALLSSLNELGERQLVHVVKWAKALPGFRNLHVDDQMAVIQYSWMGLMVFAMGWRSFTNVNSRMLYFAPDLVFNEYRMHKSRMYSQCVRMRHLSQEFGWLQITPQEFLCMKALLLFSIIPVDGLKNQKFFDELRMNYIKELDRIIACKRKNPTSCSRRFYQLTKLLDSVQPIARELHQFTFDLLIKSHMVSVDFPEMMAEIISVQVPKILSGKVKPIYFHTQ

Turning to `CC(Cl)C(C)Cl` (stereo not drawn), the Potency entry in assay [1], in [2], in [3], in assay [4], in assay [5] and in assay [6] was “inactive” in each case. Further, the Potency entry in assay [7], in [8], in [9], in [10], in assay [11] and in assay [12] was “inactive” throughout. The Potency entry in assay [13], in [14], in assay [15] and in [16] was “inactive” each time.
Turning to `CC(=O)NC1CCSC1=O` (stereo not drawn), the Potency entry in assay [1], in assay [2], in assay [3], in assay [4], in [5] and in assay [17] was “inactive” throughout. In addition, the Potency result in [19], in assay [6], in assay [20], in [7], in assay [8] and in assay [9] was “inactive” in each case. Also, the Potency entry in assay [10], in assay [11], in [12], in [13], in [14] and in assay [15] was “inactive” each time. Besides, the Potency result in [16] was “inactive”. Further, the result in [18] was inactive.
Consider `Cc1ccc(-c2c(Cl)nc(C#N)n2S(=O)(=O)N(C)C)cc1`, for which the Potency entry in assay [1], in assay [19] and in assay [15] was “inactive” in each case. Moreover, the Potency in [2] was 61.1 µM (active); in assay [3], 61.1 µM (active); in assay [4] it was 61.1 µM (active); in [5] it was 43.6 µM (active); in assay [20] it was 54.4 µM (active); in assay [7], 54.4 µM (active). Moreover, in [14], the Potency is 54.4 µM (active).
Take `Clc1cccc2ccccc12`: the Potency entry in assay [1], in [2], in [3], in assay [4], in assay [5] and in assay [6] was “inactive” each time. The Potency entry in assay [7], in [8], in assay [9], in assay [11], in [15] and in assay [16] was “inactive” in each case.
As to `C/C=C/C=O`, the Potency entry in assay [1], in [2], in assay [3], in [4], in [5] and in assay [6] was “inactive” throughout. In addition, the Potency result in [7], in assay [8], in assay [9], in [11], in assay [15] and in assay [16] was “inactive” each time.
For `CCCCCCCCCCOC(=O)c1ccccc1C(=O)OCCCCCCCCCC`, the Potency entry in [1], in assay [2], in assay [3], in assay [4], in assay [5] and in [19] was “inactive” in each case. Moreover, the Potency result in assay [11], in assay [12], in [13], in assay [14], in assay [15] and in [16] was “inactive” each time. For the same molecule, the molecule was classed as inactive in assay [18].
On to `CC(=O)C(C)(C)C`, for which the Potency result in assay [1], in assay [5], in assay [6], in [7], in [8] and in assay [9] was “inactive” throughout. Besides, the Potency result in [10], in assay [11], in assay [12], in assay [13], in assay [14] and in assay [15] was “inactive” each time. The Potency entry in assay [16] is “inactive”. Moreover, the values for the Potency in assay [2], in [3] and in assay [4] were 45 µM (active), 3.18 µM (active) and 4.01 µM (active), respectively.
For the molecule `Brc1ccccc1`, the Potency entry in assay [1], in [2], in assay [3], in [4], in [5] and in assay [17] was “inactive” each time. Moreover, the Potency entry in [19], in assay [6], in assay [20], in assay [7], in [8] and in [9] was “inactive” each time. For the same molecule, the Potency entry in assay [10], in assay [11], in assay [12], in assay [13], in assay [14] and in [15] was “inactive” in each case. The Potency entry in [16] was “inactive”. In assay [18], the outcome was inactive.
For the molecule `CC(=O)CCC(C)=O`, the Potency entry in assay [1], in assay [2], in [3], in assay [4], in [5] and in [6] was “inactive” each time. The Potency entry in assay [7], in assay [8], in assay [9], in assay [10], in [11] and in assay [12] was “inactive” in each case. Further, the Potency entry in assay [13], in assay [14], in assay [15] and in [16] was “inactive” each time.
On to `Cc1ccc2ccccc2c1`, for which the Potency result in [1], in [2], in [3], in assay [4], in assay [5] and in assay [17] was “inactive” each time. The Potency entry in assay [19], in [20], in assay [7], in [8], in assay [9] and in [10] was “inactive” in each case. Moreover, the Potency result in assay [11], in assay [12], in [13], in assay [14], in assay [15] and in [16] was “inactive” throughout. Also, in [18], the call was inactive.
For `Cl/C=C\C[N+]12CN3CN(CN(C3)C1)C2`, the Potency entry in assay [1], in assay [5], in assay [19], in assay [6], in assay [20] and in [7] was “inactive” in each case. Besides, the Potency result in [9], in assay [10], in assay [11], in assay [12], in assay [13] and in assay [14] was “inactive” throughout. The Potency entry in [15] was “inactive”. The Potency is 48.6 µM (active) in assay [2], 30.6 µM (active) in assay [3] and 43.3 µM (active) in assay [4]. In addition, in [18], the molecule was classed as inactive.
Take `Cl/C=C\Cl`: the Potency result in assay [1], in [2], in assay [3], in assay [4], in assay [5] and in assay [6] was “inactive” throughout. For the same molecule, the Potency result in assay [7], in assay [8], in [9], in assay [10], in assay [11] and in assay [12] was “inactive” throughout. Moreover, the Potency result in assay [13], in assay [15] and in [16] was “inactive” each time.
For `COC(=O)C(C)N(C(=O)Cc1ccccc1)c1c(C)cccc1C` (stereo not drawn), the Potency entry in assay [1], in assay [5], in [19], in assay [6], in assay [7] and in [9] was “inactive” throughout. Also, the Potency entry in [10], in assay [11], in assay [12], in [13], in assay [14] and in assay [15] was “inactive” each time. In assay [16], the Potency entry was “inactive”. For the same molecule, the Potency in assay [2] was 8.63 µM (active); in [3], 9.69 µM (active); in assay [4], 15.4 µM (active); in [8], 61.1 µM (active).
Consider `C=CCOC(C)=O`, for which the Potency entry in assay [1], in assay [2], in [3], in assay [4], in assay [5] and in assay [17] was “inactive” each time. The Potency result in [19], in [6], in [20], in assay [7], in [8] and in assay [9] was “inactive” in each case. Besides, the Potency entry in assay [10], in assay [11], in assay [12], in assay [13], in assay [14] and in assay [15] was “inactive” in each case. In assay [16], the Potency entry is “inactive”. Further, the outcome in [18] was inactive.
Take `COP(=S)(OC)Oc1ccc([N+](=O)[O-])cc1Cl`: the Potency entry in assay [1], in assay [2], in assay [3], in [4], in [5] and in assay [19] was “inactive” each time. In addition, the Potency result in [20], in assay [7], in assay [8], in [9], in [11] and in [12] was “inactive” throughout. In addition, the Potency entry in assay [13], in assay [14] and in [16] was “inactive” each time.
